“And” between values parts separate entries of the source, which are not always exact repeats. Identical values can stand only once. Results filed as inconclusive are left out. The source made the active and inactive calls. Unless noted, the limit is not given here; nearly all actives have AC50 up to about 30 µM.
How the values were obtained:
[1] = growth inhibition of DIPG glioma cells, dose response, cell-based, SU-DIPG-XIII, MIPE4.0, CellTiter-Glo, qHTS (AID 1347061; cut-off not given, nearly all actives have AC50 up to about 37 µM;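 also: cells exposed to compound for 48 hours before readout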); conditions: SU-DIPG-XIII viability, CellTiter-Glo ATP luminescence
[2] = growth inhibition of DIPG glioma cells, dose response, cell-based, JHH-DIPG-1, MIPE4.0, CellTiter-Glo, qHTS (AID 1347062; cut-off not given, nearly all actives have AC50 up to about 27 µM;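 as to AC50: cells exposed to compound for two days before readout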); conditions: JHH-DIPG-1 viability, CellTiter-Glo ATP luminescence
[3] = growth inhibition of DIPG glioma cells, dose response, cell-based, SU-DIPG-IV, MIPE4.0, CellTiter-Glo, qHTS (AID 1347063); conditions: SU-DIPG-IV viability, CellTiter-Glo ATP luminescence;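 also: compound exposure lasted 48 hours before the viability readout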
[4] = SU-DIPG-VI glioma cell viability, MIPE4.0 library, CellTiter-Glo luminescence, qHTS (AID 1347066); conditions: CellTiter-Glo ATP luminescence;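 also: cells exposed to compound for 48 hours before readout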
[5] = sensitizers of A549 cells to miR-34 induction, primary screen, imaging, A549 dox-inducible miR-34, nuclei and caspase counts (AID 1347080;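 active = compounds whose cell count with miR-34 switched on is under 0.7 times the count with it off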); conditions: A549 miR-34 inducible, Hoechst nuclei count, 48 h
[6] = survival rescue of mitochondrial mutant cells in low glucose, primary screen, MELAS cybrids, Rieske KO mouse fibroblasts, CellTiter-Glo (AID 1508586;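 active = mean z-score across replicates of 1.96 or higher in either the MELAS or the Rieske mutant cell line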;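 also: z relative to plate mean and SD of compound and empty wells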)
[7] = SU-DIPG-XXV glioma cell viability, MIPE5.0 library, qHTS (AID 1347068; cut-off not given, nearly all actives have IC50 up to about 30 µM)
[8] = modifiers of HSF1 nuclear foci, imaging, Selleck Cancer Library (AID 1347162; in the data active = plate-normalised HSF1 focus index below about 0.46); conditions: human cells, at 10 µM; SSMD: measured here: HSF1 foci SSMD mean; cell count: measured here: cell number; plate-normalised HSF1 focus index: stronger effect = lower value
[9] = viability loss in pontine glioma line – cell-based, SU-DIPG-XXV, MIPE5.0, CellTiter-Glo, qHTS, dose response (AID 1347065; cut-off not given, nearly all actives have AC50 up to about 26 µM;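 also: cells exposed to compound for 48 hours before ATP readout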); conditions: CellTiter-Glo ATP luminescence
[10] = JHH-DIPG-1 glioma cell viability, MIPE5.0 library, CellTiter-Glo luminescence, qHTS (AID 1347067; cut-off not given, nearly all actives have AC50 up to about 26 µM;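 also: cells exposed to compound for 48 hours before readout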); conditions: JHH-DIPG-1 glioma viability, CellTiter-Glo ATP luminescence
[11] = LFS_MB_P medulloblastoma growth inhibition, cell-based, chromothripsis tumors, cisplatin or BGB combos (AID 1671449; in the data active = inhibition above about 80%;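 also: cells exposed for 96 hours; 0% = vehicle DMSO and 100% = killing by high DMSO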); conditions: LFS_MB_P medulloblastoma cells
[12] = HDN33 neuroblastoma growth inhibition, cell-based, chromothripsis tumors, cisplatin or BGB combos (AID 1671450; in the data active = inhibition above about 80%;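 also: cells exposed to compound for four days; 0% = vehicle DMSO and 100% = cell killing by high DMSO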); conditions: HDN33 neuroblastoma cells, stronger effect = higher value
[13] = ICB984 medulloblastoma cell growth inhibition, synergistic combos for chromothripsis tumors, cisplatin or BGB combos (AID 1671451; call rule not given here;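 also: cells exposed for 96 hours before readout; 0% = vehicle DMSO and 100% = killing by high DMSO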); conditions: ICB984 medulloblastoma cells, drug combinations, stronger effect = higher value
[14] = LFS_MB_1R medulloblastoma cell growth inhibition, synergistic combos for chromothripsis tumors, cisplatin or BGB combos (AID 1671452; in the data active = inhibition above about 80%;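 also: cells exposed for 96 hours before readout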); conditions: LFS_MB_1R medulloblastoma cells, stronger effect = higher value
[15] = HTB85 osteosarcoma cell growth inhibition, synergistic combos for chromothripsis tumors, BGB or cisplatin IC20 combos (AID 1671453; in the data active = inhibition above about 80%;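 also: cells exposed for 96 hours before readout; 0% = vehicle DMSO and 100% = high DMSO killing control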); conditions: HTB85 osteosarcoma cells, drug combinations, stronger effect = higher value
[16] = MDA-MB-436 breast carcinoma cell growth inhibition, synergistic combos for chromothripsis tumors, BGB or cisplatin combos (AID 1671458; call rule not given here;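 also: cells exposed for 96 hours; 0% = vehicle DMSO and 100% = killing by high DMSO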); conditions: MDA-MB-436 breast carcinoma growth inhibition, drug combinations, stronger effect = higher value
[17] = growth inhibition of BT084 medulloblastoma cells, cell-based, ICGC_MB145, cisplatin and BGB IC40 combos (AID 1671461; in the data active = inhibition above about 80%;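 also: cells exposed to drugs for 96 hours; 0% = vehicle DMSO and 100% = high DMSO full killing control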); conditions: drug combinations, stronger effect = higher value
[18] = growth inhibition of RCMB18 medulloblastoma cells, cell-based, cisplatin and BGB IC40 combos (AID 1671462; in the data active = inhibition above about 80%;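 also: cells exposed to compound for four days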); conditions: stronger effect = higher value
[19] = growth inhibition of CRL1545 osteosarcoma cells, cell-based, cisplatin and BGB IC20 combos (AID 1671464; in the data active = inhibition above about 80%;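 also: cells exposed to compound for 96 hours before readout; 0% = vehicle DMSO and 100% = high DMSO killing control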); conditions: stronger effect = higher value
[20] = stronger effect = lower value, cell number ratio, induced over uninduced
[21] = measured here: relative caspase fold change +Dox/-Dox
[22] = measured here: total cells with miR-34 induction, stronger effect = lower value
[23] = measured here: total cells without miR-34 induction
[24] = MELAS cybrid survival, CellTiter-Glo 48 h, stronger effect = higher value
[25] = Rieske KO mouse fibroblast survival, CellTiter-Glo 72 h
[26] = measured here: combination with BGB IC40, at 0.05 µM
[27] = measured here: with BGB IC20 combination, at 0.5 µM
[28] = measured here: with cisplatin IC20 combination, at 0.5 µM
[29] = measured here: combination with cisplatin, at 0.5 µM

CNc1ccc(C(=O)Oc2cc(ON[N+](=O)N(C)C)c([N+](=O)[O-])cc2C#N)cc1
outcome [1]: inactive | outcome [2]: inactive | outcome [3]: inactive | outcome [4]: inactive

CC1(C)C(=O)N(CCN2CCC(C(=O)c3ccc(F)cc3)CC2)c2ccccc21
outcome [1]: inactive | outcome [2]: inactive | outcome [3]: inactive | fold change [5, 20]: 0.986 (inactive) | fold change [5, 21]: 1.27 | cell count [5, 22]: 7420 | cell count [5, 23]: 7530

Cn1c(N2CCCCS2(=O)=O)nc(C(=O)NCc2ccc(F)cc2)c(O)c1=O
outcome [1]: inactive | outcome [2]: inactive | outcome [3]: inactive | outcome [4]: inactive | fold change [5, 20]: 0.915 (inactive) | fold change [5, 21]: 0.973 | cell count [5, 22]: 7350 | cell count [5, 23]: 8040 | z-score [6, 24]: -0.418 (inactive) | z-score [6, 25]: 0.522

C[C@H](NCc1ccc2c(c1)nc(NC(=O)c1ccc(-c3cn[nH]c3)s1)n2CCc1ccccc1)C(C)(C)C
AC50 [1]: 2.96 µM (active) | AC50 [2]: 1.05 µM (active) | AC50 [3]: 1.32 µM (active) | AC50 [4]: 5.26 µM (active)

CCCCCCCCCCCCCCCC(=O)OC[C@@H](NC(=O)C(Cl)Cl)[C@H](O)c1ccc([N+](=O)[O-])cc1
outcome [1]: inactive | outcome [2]: inactive | outcome [3]: inactive | outcome [4]: inactive

N#CC[C@H](C1CCCC1)n1cc(-c2ncnc3[nH]ccc23)cn1
outcome [1]: inactive | outcome [2]: inactive | outcome [3]: inactive | outcome [4]: inactive | outcome [7]: inactive | SSMD [8]: 3.63 | cell count [8]: 7430 | plate-normalised HSF1 focus index [8]: 1.23 (inactive)

NC(N)=Nc1nc(CSCCC(N)=NS(N)(=O)=O)cs1
outcome [1]: inactive | outcome [2]: inactive | outcome [3]: inactive | outcome [4]: inactive | fold change [5, 20]: 0.921 (inactive) and 0.901 (inactive) and 0.846 (inactive) | fold change [5, 21]: 1.73 and 0.639 and 1.03 | cell count [5, 22]: 9300 and 8340 and 7700 | cell count [5, 23]: 10100 and 9260 and 9100 | z-score [6, 24]: 0.605 (inactive) and -0.262 (inactive) | z-score [6, 25]: -0.158 and 0.443

O=C(Nc1cc2cc[nH]c2cn1)c1ccccc1
AC50 [1]: 14.8 µM (active) | AC50 [2]: 5.9 µM (active) | AC50 [3]: 3.32 µM (active) | AC50 [4]: 14.8 µM (active) | fold change [5, 20]: 0.982 (inactive) | fold change [5, 21]: 0.194 | cell count [5, 22]: 8430 | cell count [5, 23]: 8590 | z-score [6, 24]: -0.697 (inactive) | z-score [6, 25]: -2.76

COc1cc2c(cc1OC)[C@@H]1Cc3ccc(OC)c(OC)c3CN1CC2
outcome [1]: inactive | outcome [2]: inactive | outcome [3]: inactive | outcome [4]: inactive | fold change [5, 20]: 0.902 (inactive) | fold change [5, 21]: 0.654 | cell count [5, 22]: 9170 | cell count [5, 23]: 10200 | z-score [6, 24]: -0.395 (inactive) | z-score [6, 25]: 0.428

CC(=O)N1CCN(c2ccc(OCc3nn(C)c(C)c3-c3cccc4c(CCCOc5cccc6ccccc56)c(C(=O)O)n(Cc5cccnc5)c34)cc2)CC1
AC50 [1]: 9.35 µM (active) | AC50 [2]: 1.66 µM (active) | AC50 [3]: 1.66 µM (active) | AC50 [4]: 1.48 µM (active)

N=C1S/C(=C\c2ccc(-c3ccc4c(c3)C(=O)NC4=O)o2)C(=O)N1c1ccc(Br)cc1
outcome [1]: inactive | outcome [2]: inactive | outcome [3]: inactive | outcome [4]: inactive | outcome [7]: inactive

CO/N=C(/C(=O)N[C@@H]1C(=O)N2C(C(=O)O)=C(Cn3ccc(=N)n3CCO)CS[C@H]12)c1csc(N)n1
outcome [1]: inactive | outcome [2]: inactive | outcome [3]: inactive | outcome [4]: inactive

C[C@H](NCc1ccc(OCc2cccc(F)c2)cc1)C(N)=O
AC50 [1]: 18.7 µM (active) | AC50 [2]: 4.69 µM (active) | AC50 [3]: 9.35 µM (active) | AC50 [4]: 14.8 µM (active)

Cc1cc(-c2nnc3n2CCCCC3)c(C)n1-c1ccccc1
outcome [1]: inactive | outcome [2]: inactive | outcome [3]: inactive | outcome [4]: inactive

CN1CCc2c(n(Cc3ccc(C(=O)NO)cc3)c3ccccc23)C1
outcome [1]: inactive | AC50 [2]: 23.5 µM (active) | AC50 [9]: 18.6 µM (active)

COc1cc2c(cc1OC)CN(CCc1ccc(NC(=O)c3cc(OC)c(OC)cc3NC(=O)c3cnc4ccccc4c3)cc1)CC2
AC50 [1]: 20.9 µM (active) | outcome [2]: inactive | outcome [9]: inactive | outcome [10]: inactive | outcome [7]: inactive | fold change [5, 20]: 0.948 (inactive) | fold change [5, 21]: 0.402 | cell count [5, 22]: 8470 | cell count [5, 23]: 8940 | z-score [6, 24]: -0.604 (inactive) | z-score [6, 25]: 0.309

COc1cc(Oc2ccnc3cc(OC)c(OC)cc23)ccc1NC(=O)NC(C)c1nccs1 (stereo not drawn)
outcome [1]: inactive | outcome [2]: inactive | outcome [4]: inactive | outcome [10]: inactive | outcome [7]: inactive | SSMD [8]: 1.89 | cell count [8]: 6450 | plate-normalised HSF1 focus index [8]: 1.1 (inactive)

COc1cc2ncnc(-n3nc(-c4ccccn4)nc3N)c2cc1OC
AC50 [1]: 23.5 µM (active) | AC50 [2]: 18.7 µM (active) | AC50 [9]: 10.5 µM (active) | outcome [4]: inactive | outcome [7]: inactive | SSMD [8]: 1.68 | cell count [8]: 7810 | plate-normalised HSF1 focus index [8]: 1.06 (inactive) | inhibition ([11]; at 0.5 µM, stronger effect = higher value): -19.6% (inactive) | inhibition ([11]; measured here: combination with BGB IC20, at 0.005 µM): -6.46% | inhibition ([11]; measured here: combination with BGB IC40, at 0.005 µM): -12% | inhibition [11, 26]: -14.8% | inhibition ([11]; measured here: combination with cisplatin, at 0.5 µM, stronger effect = higher value): -28.9% | inhibition ([11]; measured here: combination with cisplatin, at 5 µM, stronger effect = higher value): 3.9% | inhibition ([12]; BGB combo, at 5 µM): -0.513% | inhibition ([12]; at 0.5 µM): -39.2% (inactive) | inhibition ([12]; cisplatin combo, at 5 µM): 11.6% | inhibition [12, 27]: -47.1% | inhibition [12, 28]: -45.4% | inhibition ([12]; single agent, at 5 µM): 27.9% | inhibition ([13]; BGB IC20 combo, at 0.005 µM): 8.82% | inhibition ([13]; BGB IC40 combo, at 0.005 µM): -28.2% | inhibition ([13]; BGB IC40 combo, at 0.05 µM): -13.5% | inhibition ([13]; at 0.5 µM): -27.7% (inactive) | inhibition ([13]; cisplatin combo, at 0.05 µM): -18% | inhibition ([13]; cisplatin combo, at 0.5 µM): -47.4% | inhibition ([13]; cisplatin combo, at 5 µM): -33.3% | inhibition ([13]; measured here: 5 uM single agent, at 5 µM): -7.48% | inhibition ([14]; at 0.5 µM): -45.7% (inactive) | inhibition [14, 26]: -46.2% | inhibition [14, 29]: -87.1% | inhibition ([14]; measured here: combination with cisplatin, at 5 µM): -37.2% | inhibition ([15]; at 0.5 µM): -23% (inactive) | inhibition ([15]; measured here: with BGB IC20, at 0.5 µM): -35.6% | inhibition ([15]; measured here: with BGB IC20, at 5 µM): 15.3% | inhibition ([15]; measured here: with cisplatin IC20, at 0.5 µM): -19.3% | inhibition ([15]; measured here: with cisplatin IC20, at 5 µM): 25.5% | inhibition ([15]; single agent, at 5 µM): 39.7% | inhibition ([16]; at 0.5 µM): -17.5% (inactive) | inhibition ([16]; measured here: BGB combination, at 0.5 µM): -21.1% | inhibition ([16]; measured here: BGB combination, at 5 µM): -18.6% | inhibition ([16]; measured here: cisplatin combination, at 0.5 µM): -13.3% | inhibition ([16]; measured here: cisplatin combination, at 5 µM): -24.4% | inhibition ([17]; at 0.5 µM): 0.0685% (inactive) | inhibition ([17]; cisplatin combination, at 0.5 µM): 7.09% | inhibition ([17]; cisplatin combination, at 5 µM): 63.7% | inhibition ([17]; measured here: BGB IC40 combination 0.05 uM, at 0.05 µM): 69% | inhibition ([17]; single agent, at 5 µM): 13.7% | inhibition ([18]; at 0.5 µM): -14.5% (inactive) | inhibition ([18]; cisplatin combo, at 5 µM): 36.5% | inhibition ([18]; measured here: BGB IC40 combination, at 0.05 µM): -31.7% | inhibition [18, 29]: -5.13% | inhibition ([18]; single agent, at 5 µM): -24.7% | inhibition ([19]; at 0.5 µM): -59.7% (inactive) | inhibition [19, 27]: -65.7% | inhibition [19, 28]: -56.7% | inhibition ([19]; single agent, at 0.05 µM): -35.9% | inhibition ([19]; single agent, at 5 µM): -52.5%

Source: PubChem BioAssay
